These results are taken from PubChem BioAssay (NCI).

About 79,000 compounds went through this panel and 15% of them were active in at least one assay; those are over-represented in the sample as a whole. A number with no mark means an inactive call. Active and inactive are the calls of the source. Rule as the data show it: active = growth inhibition above about 70%; inactive = the rest.

The nature of assay [1]: NCI Yeast Anticancer Drug Screen. Data for the rad50 strain (AID 155).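 Also: 0% = growth of vehicle-only cultures of the same strain.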 The following applies: S. cerevisiae rad50 strain growth inhibition; at 50.0 µM; stronger effect = higher value. A digest of the protocol:
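Relative growth inhibition (compound vs vehicle) was measured in yeast with a defined repair-gene alteration.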

Assay [2] is described as follows: NCI Yeast Anticancer Drug Screen. Data for the mec2-1 strain (AID 157). The following applies: S. cerevisiae mec2-1 strain, at 50.0 µM, stronger effect = higher value. The method in brief: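 mec2-1 yeast strain, carrying an alteration in DNA damage repair or cell cycle control, was exposed to compounds; growth inhibition was measured relative to vehicle-treated controls.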

The nature of assay [3]: NCI Yeast Anticancer Drug Screen. Data for the sgs1 mgt1 strain (AID 161).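 Also: 0% = growth of cultures given vehicle only.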 The following applies: S. cerevisiae sgs1 mgt1 strain, at 50.0 µM, stronger effect = higher value. The method in brief:
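Percent growth inhibition was derived by comparing compound-exposed mutant yeast with vehicle-exposed cultures. The strain carries alterations in DNA damage repair.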

Assay [4] is described as follows: NCI Yeast Anticancer Drug Screen. Data for the cln2 rad14 strain (AID 165).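 Also: 0% = growth equal to vehicle treated cultures.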 The following applies: S. cerevisiae cln2 rad14 strain, at 50.0 µM, stronger effect = higher value. A digest of the protocol: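 Yeast carrying cln2 and rad14 alterations (cell cycle control and DNA damage repair) were exposed to compounds. Growth inhibition was measured against vehicle-treated controls.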

Assay [5] can be described thus: NCI Yeast Anticancer Drug Screen. Data for the bub3 strain (AID 167). The following applies: S. cerevisiae bub3 mutant strain, at 50.0 µM, stronger effect = higher value. A digest of the protocol:
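Screening used yeast with an engineered genetic alteration affecting cell cycle control. Compound-exposed cultures were compared with vehicle cultures, and reduced growth was taken as inhibition.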

A short description of assay [6]: NCI Yeast Anticancer Drug Screen. Data for the mlh1 rad18 strain (AID 175). The following applies: S. cerevisiae mlh1 rad18 strain growth inhibition; at 50.0 µM; stronger effect = higher value. The method in brief:
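Growth inhibition of the yeast strain was measured after compound exposure and expressed relative to vehicle-treated controls. The strain carries defined defects in DNA damage repair.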

On to `CC(C)CCOC(=O)NC1c2ccccc2Oc2ccccc21`, for which the growth inhibition in assay [1] was -10%; in assay [2] it was 3.55%; in assay [3], 3.65%; in assay [4], 18%; in assay [5], 0.1%; in assay [6], -1.3%.
With `COC(=O)c1c(C=O)cccc1[N+](=O)[O-]`, the growth inhibition in assay [1] is 22.7%; in assay [2] it was -0.05%; in assay [3] it was 1.75%; in assay [4], 0.7%; in assay [5], -14.1%; in assay [6], 15.2%.
Regarding `O=C(NCC1CC1)NC(=O)c1c(F)cccc1Cl`, the growth inhibition in assay [1] was -1.2%; in assay [2], -13%; in assay [3] it was 12.6%; in assay [4] it was 20.8%; in assay [5] it was 36.6%; in assay [6] it was 9.65%.
Turning to `CCOCCC(=N)OCC`, the growth inhibition is 11.2% in assay [1]; -4.7% in assay [2]; 7.9% in assay [3]; 9.45% in assay [4]; 4.2% in assay [5]; 13.6% in assay [6].
Regarding `COc1ccc2nc(C3CCCCC3C(=O)O)cc(C)c2c1` (stereo unspecified), the growth inhibition was -9.2% in assay [1]; -5.35% in assay [2]; -5.8% in assay [3]; -27.1% in assay [4]; -4.3% in assay [5]; -1.45% in assay [6].
For `c1ccc(COC2C3COC(O3)C(OCc3ccccc3)C2OCc2ccccc2)cc1` (stereo unspecified), the growth inhibition in assay [1] was 11.7%; in assay [2], -1.7%; in assay [3], 26.4%; in assay [4] it was 3.2%; in assay [5], 17.7%; in assay [6] it was 22.4%.
As to `COc1cc([N+](=O)[O-])c2[nH]c(=O)ccc2c1`, the growth inhibition in assay [1] is -11.7%; in assay [2], 19.7%; in assay [3], -4.5%; in assay [4], -7.2%; in assay [5], -2.05%; in assay [6], 3.45%.
Turning to `COc1ccc2c(c1OC(C)=O)C1=CC(OC(C)=O)=CCC13CCN(C)C3C2` (stereo unspecified), the growth inhibition in assay [1] is 2.75%; in assay [2], -0.15%; in assay [3], -10.8%; in assay [4], -4.7%; in assay [5] it was -6.4%; in assay [6] it was -0.15%.
In the case of `Oc1ccccc1C=Nc1cccnc1`, the growth inhibition is 6.75% in assay [1]; -19.5% in assay [2]; -2.45% in assay [3]; -7.2% in assay [4]; -0.6% in assay [5]; 8.7% in assay [6].
As for `CCOC(=O)C(CCc1ccc([N+](=O)[O-])cc1)(CCc1ccc([N+](=O)[O-])cc1)C(=O)OCC`, the growth inhibition was -8.7% in assay [1]; -16.1% in assay [2]; -7.3% in assay [3]; -29.1% in assay [4]; -0.3% in assay [5]; 6.15% in assay [6].
With `Cc1cc2ncn(C3CCCO3)c2cc1C` (stereo unspecified), the growth inhibition in assay [1] is 6.35%; in assay [2] it was -6.1%; in assay [3], -14.3%; in assay [4], 3.45%; in assay [5] it was 3.7%; in assay [6], -23.1%.
Take `Cn1c([N+](=O)[O-])cnc1COS(=O)(=O)c1cccnc1`: the growth inhibition is 6.05% in assay [1]; -9.15% in assay [2]; 25.8% in assay [3]; 11.1% in assay [4]; 16.8% in assay [5]; 15.6% in assay [6].
With `CC(Cc1ccccc1)Nc1ncnc2c1ncn2C1OC(CO)CC1O` (stereo unspecified), the growth inhibition in assay [1] is 7.5%; in assay [2] it was 2.35%; in assay [3] it was 12.6%; in assay [4] it was 1.6%; in assay [5] it was 2.3%; in assay [6], -11.7%.
Consider `c1csc(-c2nccc3ccccc23)c1`, for which the growth inhibition is 1.6% in assay [1]; 2.3% in assay [2]; -19.2% in assay [3]; 2.2% in assay [4]; 7.7% in assay [5]; 10.6% in assay [6].
In the case of `C/C=C\CCCCC`, the growth inhibition in assay [1] is 13.8%; in assay [2], 9.4%; in assay [3] it was 15.4%; in assay [4] it was 24.1%; in assay [5] it was 34.6%; in assay [6] it was 10.9%.
With `O=C(O)c1ccc(O)c(C(=O)O)c1`, the growth inhibition in assay [1] was 12%; in assay [2], 11%; in assay [3], 20.6%; in assay [4] it was -14.7%; in assay [5] it was -6.15%; in assay [6], 16.8%.
With `COc1ccc(N)cc1CO`, the growth inhibition is 8.85% in assay [1]; -9.85% in assay [2]; -15.3% in assay [3]; -17.1% in assay [4]; -12.3% in assay [5]; 12.7% in assay [6].
With `COc1ccccc1/C=N/Nc1nnc2c3ccccc3c3ncccc3c2n1`, the growth inhibition was -28.8% in assay [1]; -45.8% in assay [2]; -22.5% in assay [3]; -10.8% in assay [4]; -8.55% in assay [5]; -34% in assay [6].
In the case of `CCCC1(C)COC(C)(CCC)OC1` (stereo unspecified), the growth inhibition in assay [1] is -31.6%; in assay [2], -8.3%; in assay [3] it was -17.9%; in assay [4], -34.4%; in assay [5], -16.9%; in assay [6] it was -0.45%.
Regarding `COc1cc2c(c(OC)c1OC)-c1ccc(OC)c(=O)cc1C(NC(=S)Nc1ccccc1)CC2` (stereo unspecified), the growth inhibition is 96.5% (active) in assay [1]; 96.8% (active) in assay [2]; 96.8% (active) in assay [3]; 93.5% (active) in assay [4]; 95.6% (active) in assay [5]; 96.5% (active) in assay [6].
With `COc1ccc2c(c1)OC(C)(C)C(c1ccccc1)=C2c1ccc2c(c1)NCCO2`, the growth inhibition was 1% in assay [1]; -2.35% in assay [2]; 11.1% in assay [3]; -38.5% in assay [4]; -22.6% in assay [5]; 32.2% in assay [6].
